High-throughput results (PubChem)
TrxR1 inh = qHTS Assay for Inhibitors of Mammalian Selenoprotein Thioredoxin Reductase 1 (TrxR1): qHTS; Potency, µM (top dose mostly 114 µM), without a hit: at the highest dose activity change, negative = inhibition, actives largely listed as inhibitors; recombinant rTrxR1, NADPH fluorescence consumption, selenite substrate; hit rate 1% among 390,000; note: % is set by controls: 0 for no effect and ±100 for the full control effect; nearly all actives have a fitted effect of over 65% in size
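Rat TrxR1 (90 nM in the dispensed reagent) was pre-reduced with 400 uM NADPH for 5 min at room temperature, then incubated with compound for 15 min. After 400 uM selenite was added, NADPH fluorescence (Ex 340/Em 450 nm) was followed for 8 min.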
TrxR1 substrate = qHTS Assay for Substrates of Mammalian Selenoprotein Thioredoxin Reductase 1 (TrxR1): qHTS; AID 588456, 2011; hit rate 0.01% among 390,000; purified TrxR1 substrate turnover, NADPH consumption readout; Potency, µM (doses to about 114 µM), inactives show at the highest dose activity change, negative = substrate turnover; note: % is set by controls: 0 for no effect and ±100 for the full control effect; nearly all actives have a fitted effect of over 50% in size
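Rat TrxR1, dispensed at 90 nM, was prereduced with 400 uM NADPH (final) for 5 min at ~22 deg C, then incubated with compound 15 min before 400 uM selenite. A first-read NADPH fluorescence drop versus no-compound background flagged substrates.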
mIDH1 inhibitor = qHTS for Inhibitors of mutant isocitrate dehydrogenase 1 (IDH1): qHTS; Isocitrate dehydrogenase [NADP] cytoplasmic (Homo sapiens), O75874; IDH1-R132H enzyme, NADPH consumption, diaphorase/resazurin fluorescence; Potency, µM (highest dose often 76.6 µM), inactives show at the top dose activity change, negative = inhibition, usual class: inhibitors; hit rate 0.093% among 390,000; AID 602179, 2012; note: % is set by controls: 0 for no effect and ±100 for the full control effect; nearly all actives have a fitted effect of over 65% in size
Target sequence (O75874 whole entry R132H, stated change not applied): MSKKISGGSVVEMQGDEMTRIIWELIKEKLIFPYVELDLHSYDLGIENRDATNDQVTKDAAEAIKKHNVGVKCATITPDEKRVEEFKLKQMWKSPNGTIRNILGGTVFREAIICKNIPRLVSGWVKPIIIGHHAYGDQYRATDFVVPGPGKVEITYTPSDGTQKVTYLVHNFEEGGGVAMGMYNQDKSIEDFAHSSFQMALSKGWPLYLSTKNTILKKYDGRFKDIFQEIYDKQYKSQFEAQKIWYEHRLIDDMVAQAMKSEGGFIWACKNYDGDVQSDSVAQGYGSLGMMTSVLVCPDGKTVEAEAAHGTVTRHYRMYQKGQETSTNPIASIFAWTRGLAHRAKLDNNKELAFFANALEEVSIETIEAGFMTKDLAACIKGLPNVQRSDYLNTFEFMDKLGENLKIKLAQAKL
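IDH1-R132H (0.5 ug/mL dispensed) in pH 7.5 Tris buffer was preincubated 30 min with compound, then given a substrate mix of 0.016 mM NADPH and 2 mM alpha-KG for 80 min at room temperature; remaining NADPH was read by diaphorase/resazurin fluorescence.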
GLP-1R inv ag = qHTS of GLP-1 Receptor Inverse Agonists (Inhibition Mode); HEK293 GLP-1R CRE-luciferase, luminescence, 24 h; GLP-1R form is constitutively active; Glucagon-like peptide 1 receptor (Homo sapiens), P43220; Potency, µM (titrated, usually from 38.3 µM), for inactives: top-dose activity change, negative = inhibition, actives largely listed as inhibitors; hit rate 1.6% among 410,000; note: % is set by controls: 0 for no effect and ±100 for the full control effect; nearly all actives have a fitted effect of over 55% in size
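GLP-1R inverse agonism mode: basal reporter luminescence in engineered HEK293 cells measured after one day of compound exposure at 37 deg C, with a 12 min room-temperature detection step.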
HEK293 tox = qHTS of GLP-1 Receptor Inverse Agonists: Cytotox Screen; Potency, µM (series often up to 38.3 µM), inactives show at the top dose activity change, negative = inhibition, hits mostly inhibitors; hit rate 0.13% among 410,000; HEK293 cAMP-luciferase reporter cells, luminescence, 24 h;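 note: loss of luciferase light is scored as toxicity; % is set by controls: 0 for no effect and ±100 for the full control effect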
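Quantitative HTS format, 1536 wells, 200 cells/uL seeded. Compounds: 23 nL, 24 h, 37 °C. Detection: luciferase reagent, luminescence at 12 min RT; decreased signal taken as cytotoxic.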
GLP-1R agonist = qHTS of GLP-1 Receptor Agonists. hit rate 0.007% among 380,000. HEK293 GLP-1R CRE-luciferase, luminescence, 4-6 h; cells express a hypersensitive GLP-1R form. Glucagon-like peptide 1 receptor (Homo sapiens), P43220. Potency, µM (series often up to 45.6 µM), for the others: at the top dose activation, usual class: activators; note: % of control where 0% means no effect
Numbers without * were called inactive; i = inactive; ? = inconclusive; / = no result given; ! = not confirmed by another sample; [ ] = another dose, or the depositor's remark. Sampled rows, rich in hits. Any-hit rate of the full collection: about 2.7%. Calls come from the whole dose curve; as a rule, active = well fitted curve in the direction sought with a large enough effect; inconclusive = small, poorly fitted or top-dose-only effect, or another doubt; inactive = no such curve, though single readings can be large; an effect the other way counts as inactive or inconclusive. Potency is the fitted concentration of half-maximal effect.

SMILES	TrxR1 inh	TrxR1 substrate	mIDH1 inhibitor	GLP-1R inv ag	HEK293 tox	GLP-1R agonist
CS(=O)(=O)c1ccc(C2=C(CNC(=O)c3ccncc3)[C@H]3CC[C@@H](C2)N3CCOc2ccccc2)cc1	/	/	-4%	-11%	-7%	-1%
CC(C)c1ccc(C(=O)CC2(O)C(=O)N(CCc3ccccc3)c3ccc(Cl)cc32)cc1 (stereo not drawn)	24%	6%	16%	?	?	-13%
Cc1ccc(SCCNC(=O)c2cccc([N+](=O)[O-])c2C)cc1	-7%[57.1 µM]	2%[57.1 µM]	3%	?	72%	2%
COc1ccc(OC)c(N2C(=O)NC(=O)/C(=C/c3ccc([N+](=O)[O-])s3)C2=O)c1	?	5%[57.1 µM]	9%	0%	-16%	-1%
O=P(O)(O)c1ccccc1OCCOCCOCCOCCOc1ccccc1P(=O)(O)O	?	-15%	-2%	18%	-19%	-1%
COc1cccc(C(=O)Nc2ccc3nc(SCC(=O)N(C)c4ccccc4)sc3c2)c1	19%	8%	6%	?	?	/
COC(=O)C1=C(c2ccc(-c3ccccc3)c(F)c2)C[C@@H]2CC[C@H]1N2C(=O)N1CCC(O)CC1	15%	1%	20%	13µM*	-42%	-5%
COc1ccc(N2C(=O)C(Cl)=C(Oc3cccc(OC)c3)C2=O)cc1	0.45µM*	-14%[57.1 µM]	5%	?	?	4%
COc1ccc2nc(NC(=O)c3cccc(-c4cc5ccccc5oc4=O)c3)sc2c1	13%[57.1 µM]	1%[57.1 µM]	-3%	?	?	1%
CC1CCC(C(C)C)C(OC(=O)Cn2c(COc3ccccc3)[n+](C)c3ccccc32)C1 (stereo not drawn)	-12%	-7%	3%	?	?	-5%
Cc1nc2c(=O)n(C)c(=O)nc-2n(C)n1	50µM*	35µM*	21%	346%	2µM*	-27%
COc1cc(C=C2C(=O)NC(=O)NC2=O)ccc1OS(=O)(=O)c1ccccc1[N+](=O)[O-]	6.3µM*	5%	4%	3%	1%	6%
Cc1ccc(NCc2cccn2-c2nnc(N3CCC(C(=O)NCc4ccc(OC(C)C)cc4)CC3)s2)cc1	3%	0%	/	10µM*	-16%	/
O=C1NC(=O)N(c2ccc3c(c2)OCO3)C(=O)/C1=C/c1ccsc1	35µM*	-12%	4%	14%	20%	-3%
CCN(CC)CCN1C(=O)C(O)=C(C(=O)c2cccs2)C1c1ccc(C)o1 (stereo not drawn)	16µM*	3%[57.1 µM]	0%	8%	65%	17%
Cc1ccc(/C=C2/C(=O)NC(=O)N(CC3CCCO3)C2=O)s1 (stereo not drawn)	50µM*	-1%	-6%	23%	1%	-6%
Cc1ccc(-c2cc(C(=O)NCCCn3ccnc3)c3cc(Br)ccc3n2)o1	14µM*	27%[57.1 µM]	6%	3%	93%	-31%
CC1CCC(C(C)C)C(OC(=O)Cn2c(-c3ccccc3)[n+](C)c3ccccc32)C1 (stereo not drawn)	-15%	-8%	8%	?	8.9µM*	-3%
CCCCN1C(=O)NC(=O)/C(=C/c2cnc(SC)nc2)C1=O	?	3%[57.1 µM]	0%	-1%	-4%	19%
COC(=O)C1=C(c2ccc(-c3ccccc3)c(F)c2)C[C@@H]2CC[C@H]1N2C(=O)N1CCC(C)CC1	9%[57.1 µM]	6%[57.1 µM]	2%	?	15%	10%
COc1ccc(CN2CCC(n3nccc3NC(=O)CCOc3ccccc3)CC2)cc1C	-10%	-5%	-2%	?	?	-1%
CCc1cccc2sc(N3CCN(C(=O)c4ccc([N+](=O)[O-])o4)CC3)nc12	?	-8%	6%	?	?	10%
CN1CC[C@]23c4c5ccc(O)c4OC2C(O)CCC3[C@H]1C5 (stereo partly drawn)	/	/	/	/	/	-7%[96 µM]
O=c1oc(Cl)c(Cl)c2ccccc12	7.5µM*	4%[57.1 µM]	12%	3%	6%	-5%
CC1Oc2cc3c(-c4c(O)cc(O)c5c(O)c6c(cc45)OC(C)C(C)C6=O)c(O)cc(O)c3c(O)c2C(=O)C1C (stereo not drawn)	-20%	-15%	-20%	13µM*	?	0%
SMILES	TrxR1 inh	TrxR1 substrate	mIDH1 inhibitor	GLP-1R inv ag	HEK293 tox	GLP-1R agonist
Cc1cccc(Cn2c(C)c(C)c3cc(C(=O)NCc4ccco4)ccc32)c1	24%[57.1 µM]	7%[57.1 µM]	1%	?	?	/
CS(=O)(=O)c1ccc(C2=C(CNC(=O)c3ccc([N+](=O)[O-])cc3)[C@H]3CC[C@@H](C2)N3Cc2ccccc2)cc1	/	/	-1%	-27%	17%	1%
Cc1cc(NC(=O)COC(=O)C(Nc2ccc(C(F)(F)F)cc2Cl)C(C)C)no1 (stereo not drawn)	-2%	-15%	2%	?	?	-2%
COc1ccc(NC(=O)CCS(=O)(=O)c2nc(-c3cccs3)cc(C(F)(F)F)n2)cc1	13µM*	13%[2.29 µM]	-6%	?	?	/
CCC(C)NCCOCCOc1ccc(Cl)c2ccccc12 (stereo not drawn)	-10%	4%	-8%	1.6µM*	?	-2%
O=C1NC(=O)N(c2ccc3c(c2)OCO3)C(=O)/C1=C/c1cccs1	45µM*	1%	0%	13%	2%	2%
CN(Cc1ccccc1)C(=O)c1ccc(NC(=O)C2CCN(C(=O)OC(C)(C)C)CC2)cc1	4%	-4%	-2%	5µM*	14%	-1%
c1cc2n(c1)-c1c(ccc3c1OCO3)CNC2c1ccc2c(c1)OCO2 (stereo not drawn)	14%[57.1 µM]	8%[57.1 µM]	0%	8.9µM*	-26%	0%
O=S(=O)(c1ccc(Cl)c(NC(=S)N/N=C/c2ccc(O)cc2)c1)N1CCOCC1	-25%	-10%	-8%	?	10µM*	-60%
O=C(CN1c2ccccc2Sc2ccccc21)NNC(=O)Nc1ccc(Cl)cc1	4%[57.1 µM]	-4%[57.1 µM]	-6%	1.4µM*	?	-39%
CSc1ncc(/C=C2/C(=O)NC(=O)N(C3CCCCC3)C2=O)cn1	11µM*	7%[57.1 µM]	-1%	-24%	3%	-1%
O=C(Nc1ccc(Cl)c(Cl)c1)c1cccc(S(=O)(=O)NCc2cccnc2)c1	16%[57.1 µM]	9%[57.1 µM]	-8%	11µM*	?	3%
